# According to PubChem BioAssay (EPA / NIEHS):
# The source made the active and inactive calls. Rule for the calls: active = hit-call score of the fitted dose curve at least 0.9, where 1 is the maximum; inactive = score below 0.9.
# Assay: CCTE_Padilla_ZF_Score.Living: CCTE's 144 Hour Post-fertilization zebrafish Assay Score for Viability, Padilla Lab (AID 2284410);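 note: larval death at 6 dpf judged by absent heartbeat or coagulation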
# Method: CCTE_Padilla_ZF_Phenotype_Score is a whole embryo, multiplexed assay using zebrafish ova exposed for 144 hours post fertilization on a 96-well plate.CCTE_Padilla_ZF_Score.Living is one of one assay component(s) measured or calculated from the CCTE_Padilla_ZF_Phenotype_Score assay. It is designed to make measurements of zebrafish development as detected with brightfield microscopy of developing zebrafish embryos.Data from the assay component CCTE_Padilla_ZF_Score.Living was analyzed into 1 assay endpoints. This assay endpoint, CCTE_Padilla_ZF_Score.Living, was analyzed in the positive analysis fitting direction relative to DMSO as the negative control and baseline of activity. Using a type of viability reporter, gain-of-signal activity can be used to understand changes in developmentals as they relate to the whole embryo. To generalize the intended target to other relatable targets, this assay endpoint is annotated to the zebrafish development intended target family, where the subfamily is embryonic mortality.
# Zebrafish husbandry: Wild type adult zebrafish (Danio rerio; undefined outbred stock obtained from Aquatic Research Organisms, Hampton, NH, 03842) were housed in an AAALAC-approved animal facility at 28C with a 14:10 h light: dark cycle (lights on at 08:30 h). Adult fish (2-3 females per male; density = 15-20 adults per tank) were kept in one of several 9-liter (L) flow-through colony tanks (Aquaneering Inc., San Diego, CA). All adults in a colony tank were placed in a 2 L (static) breeding tank (Aquatic Habitats, Apopka, FL) one hour prior to light onset. Typically, adults from two to three colony tanks were mated on the same day. Two hours after light onset the adults were returned to the colony tank. All embryos were gathered from each breeder tank, pooled, and placed in a 28C water bath for 2 h, followed by two washes with 0.06% bleach (v/v) in 10% Hanks' Balanced Salt Solution (13.7 mM NaCl 0.54 mM KCl, 25 uM Na2HPO4, 130 uM CaCl2 100 um MgSO4 and 420 um NaHCO3,), hereafter referred to as Hanks' solution, for 5 min in order to remove any residual bacteria or fungi. Immediately following washing, the embryos were examined, and healthy embryos were separated from dead or unfertilized eggs and moved into fresh Hanks'. Chemical exposures: Zebrafish embryos were exposed in 96-well plates. Between 6- and 8-hours post fertilization (hpf), healthy embryos (with chorions) were transferred, one embryo per well, into 96 well (0.5 mL) microtiter plates (Cell Culture-Treated, Flat-Bottom Microplate 96 well [Corning Costar, Kennebunk, ME; Cat 09-761-145]) filled with 200 uL of Hanks' solution. A random number generator was used to assign the order in which the rows of embryos were plated in 96 well plates each week. After plating, the embryos were dosed with 0.8 uL of the chemical dosing solution then immediately sealed with AlumaSeal II (Excel Scientific Inc, Victorville, CA) to prevent volatilization of the chemicals, and then placed in a leakproof secondary container. These containers were placed in an incubator maintained on a 14:10 h light: dark cycle at 26C for rearing. On 5 dpf, live larvae were gently moved out of the plate with test chemicals and into a new 96 well mesh plate (Millipore Corp., Bedford, MA) with just the Hanks' solution. Once within the mesh well plate, the animals were rinsed with 400 uL of fresh Hanks' three times, and then the plates were covered with a non-adhesive material (Microseal A, BioRad, Hercules, CA), plate lid added, and then plate sides wrapped in Parafilm (PM992, Bermis Company, Neenah, WI), and returned to the incubator. […]
row,SMILES,outcome
1,O=C(Cl)C(F)(F)C(F)(F)C(F)(F)C(=O)Cl,inactive
2,OCCC(F)(F)C(F)(F)C(F)(F)C(F)(F)F,inactive
3,OC(O)(C(F)C(O)(O)C(F)(F)F)C(F)(F)F,inactive
4,FC(F)C(F)(F)COCC1CO1 (stereo not given),inactive
5,FC(F)=C(F)C(F)(F)C(F)(F)C(F)(F)C(F)(F)C(F)(F)C(F)(F)F,inactive
6,C[Si](C)(C)C(F)(F)C(F)(F)C(F)(F)F,inactive
7,O=S(=O)(O)CCC(F)(F)C(F)(F)C(F)(F)C(F)(F)C(F)(F)C(F)(F)F,inactive
8,NCC(F)(F)C(F)(F)C(F)(F)C(F)(F)F,inactive
9,FC(F)(F)COC(OCC(F)(F)F)OCC(F)(F)F,inactive
10,FC(F)(F)C(F)(F)C(F)(F)C(F)(F)C(F)(F)C(F)(F)I,inactive
